Screens as filed in PubChem.
rTrxR1 inhibitor = rat TrxR1 inhibition; 390,000 tested, 1% active; AID 588453; recombinant rTrxR1, NADPH fluorescence consumption, selenite substrate; Potency, µM (series often up to 114 µM), without a hit: top-dose activity change, negative = inhibition, most hits filed as inhibitors; O89049; note: nearly all actives have a fitted effect of over 65% in size
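Rat TrxR1 (90 nM in the dispensed reagent) was pre-reduced with 400 uM NADPH for 5 min at room temperature, then incubated with compound for 15 min. After 400 uM selenite was added, NADPH fluorescence (Ex 340/Em 450 nm) was followed for 8 min.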
PLK1 PBD inh = PLK1 (human) polo-box domain binding inhibition. Plk1 PBD binding of FITC phosphopeptide, fluorescence polarization. Potency, µM, for the others: max response, negative = inhibition, actives largely listed as inhibitors. 360,000 tested, 2.8% active. AID 720504; note: series mostly up to about 57 µM; nearly all actives have a fitted effect of over 65% in size
Target sequence (P53350 whole entry, looked up, the tested form may be a part): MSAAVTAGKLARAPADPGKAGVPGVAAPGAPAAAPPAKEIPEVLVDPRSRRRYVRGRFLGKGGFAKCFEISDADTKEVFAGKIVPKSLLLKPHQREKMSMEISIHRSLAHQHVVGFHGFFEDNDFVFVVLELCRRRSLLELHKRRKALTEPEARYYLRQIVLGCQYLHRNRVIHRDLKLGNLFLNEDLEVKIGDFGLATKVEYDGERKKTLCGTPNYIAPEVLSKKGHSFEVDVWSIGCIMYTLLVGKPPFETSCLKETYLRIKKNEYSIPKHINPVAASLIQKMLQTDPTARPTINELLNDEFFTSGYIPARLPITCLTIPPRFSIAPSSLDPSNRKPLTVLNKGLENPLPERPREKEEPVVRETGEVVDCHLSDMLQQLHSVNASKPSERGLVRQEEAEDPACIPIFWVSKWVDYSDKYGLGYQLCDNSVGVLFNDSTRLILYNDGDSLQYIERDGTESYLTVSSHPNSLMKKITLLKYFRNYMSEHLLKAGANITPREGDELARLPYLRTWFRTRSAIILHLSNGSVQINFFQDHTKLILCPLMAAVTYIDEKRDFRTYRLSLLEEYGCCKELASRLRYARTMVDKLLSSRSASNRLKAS
IDH1 R132H inh = inhibitors of human mutant IDH1 R132H; O75874; IDH1-R132H enzyme, NADPH consumption, diaphorase/resazurin fluorescence; Potency, µM (doses to about 76.6 µM), for the others: at the highest dose activity change, negative = inhibition, actives largely listed as inhibitors; 390,000 tested, 0.093% active; AID 602179; note: nearly all actives have a fitted effect of over 65% in size
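IDH1-R132H (0.5 ug/mL dispensed) in pH 7.5 Tris buffer was preincubated 30 min with compound, then given a substrate mix of 0.016 mM NADPH and 2 mM alpha-KG for 80 min at room temperature; remaining NADPH was read by diaphorase/resazurin fluorescence.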
TrxR1 substrate = rat thioredoxin reductase 1 substrate activity. O89049. purified TrxR1 substrate turnover, NADPH consumption readout. Potency, µM (titrated, usually from 114 µM), inactives show at the top dose activity change, negative = substrate turnover. 390,000 tested, 0.01% active. AID 588456; note: nearly all actives have a fitted effect of over 50% in size
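Rat TrxR1, dispensed at 90 nM, was prereduced with 400 uM NADPH (final) for 5 min at ~22 deg C, then incubated with compound 15 min before 400 uM selenite. A first-read NADPH fluorescence drop versus no-compound background flagged substrates.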
VDR inh = blocks the human vitamin D receptor; P11473; VDR-SRC2-3 peptide fluorescence polarization, 2 h; Potency, µM, for the others: max response, negative = inhibition, hits mostly inhibitors; 400,000 tested, 0.93% active; AID 504847
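Reagent solutions, kept cold and dark, are dispensed first; compounds are then pinned in at 23 nl, plates briefly spun, and incubated 2 h at ambient temperature. Inhibition of VDR–SRC2-3 peptide binding is read by fluorescence polarization.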
Sfp inh = inhibitors of Bacillus subtilis Sfp phosphopantetheinyl transferase | Q9F4F7 | Biochemical Sfp PPTase activity, qHTS | Potency, µM, inactives show largest response in the series, negative = inhibition, hits mostly inhibitors | 310,000 tested, 3.5% active | AID 1490;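 note: the enzyme is Sfp with the accession as filed and its product quenches rhodamine fluorescence; 0% = enzyme reaction without inhibitor and -100% = no enzyme wells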
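With Hepes-Na pH 7.6 buffer containing 10 mM MgCl2, Sfp (15 nM) modified BHQ-2-YbbR (12.5 uM) using rhodamine-CoA (5 uM). Two reads 30 minutes apart at 525/598 nm yielded each well's rate.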
Active calls of the source: *; ? = inconclusive; / = no result shown; [ ] = another dose, or the depositor's remark. Compounds with a hit are over-represented: about 5.2% of the library has one in this group of screens. Calls come from the whole dose curve; as a rule, active = well fitted curve in the direction sought with a large enough effect; inconclusive = small, poorly fitted or top-dose-only effect, or another doubt; inactive = no such curve, though single readings can be large; an effect the other way counts as inactive or inconclusive. Unless noted, % is set by controls: 0 for no effect and ±100 for the full control effect; potency is the fitted concentration of half-maximal effect.

SMILES	rTrxR1 inhibitor	PLK1 PBD inh	IDH1 R132H inh	TrxR1 substrate	VDR inh	Sfp inh
Cc1ccc(NS(=O)(=O)c2ccc3[nH]c(=O)oc3c2)c(C)c1	-2.0%	29.9µM*	2.2%	-12.9%	?	9.4%
O=C(CN(CCc1c[nH]c2ccccc12)S(=O)(=O)c1ccccc1)N1CCCCCC1	29.3%	/	/	4.1%	/	/
COc1ccc2c(c1)C=C(C(=O)OCc1cccnc1)CO2	8.9%[57.1 µM]	26.7µM*	-1.3%	-3.9%	9.2%	-22.2%
CC(C)CC1C(C#N)=C(N)Oc2n[nH]c(-c3cccs3)c21 (configuration not stated)	-8.5%	-18.9%	4.6%	-4.7%	?	9.5%
CC(=O)Nc1ccc(SCc2ncc(-c3ccccc3)o2)cc1	40.2%	13.4µM*	-2.5%	1.2%	-9.5%	-8.8%
Cc1ccc(S(=O)(=O)CNC(=S)c2ccc3ccccc3c2)cc1	39.8µM*	?	-3.8%	-15.9%	-26.8%	56.2µM*
C[C@]12CCC(=O)C=C1CCC1C3CC[C@](O)(C(=O)CO)[C@@]3(C)CC3OC312 (some centres not stated)	/	/	/	/	-0.4%	-2.1%
C=CCn1cccc(C(=O)Nc2ccc(Cl)cc2)c1=O	-2.2%	-1.3%	-3.5%	-5.6%	20.8%	5.7%
Cc1ccc2c(c1)C(=C(C#N)C#N)C(=O)N2CCN1CCOCC1	?	11.9µM*	-16.7%	-2.0%	79.4µM*	-7.9%
O=C(O)c1ccc(N/N=C/c2ccc(OC(=O)c3cccc(Cl)c3)cc2)cc1	28.9%	21.2µM*	-20.9%	0.3%	-13.2%	39.8µM*
CCCn1c(CCC(=O)Nc2ccc(C)c(Cl)c2)nc2cccnc21	-6.1%	/	35.5%	-13.1%	-12.0%	/
Cc1ccc(-c2nc(CS(=O)(=O)CC(=O)N3CC(C)CC(C)C3)c(C)o2)cc1 (configuration not stated)	3.98µM*	-25.8%	-12.8%	0.2%[57.1 µM]	?	-18.4%
Cc1ccc(C)c(OCCn2cc(/C=C(\C#N)C(=O)NCC3CCCO3)c3ccccc32)c1 (configuration not stated)	22.5%	29.9µM*	0.5%	0.9%	-17.8%	?
O=C(CCN1CCC(c2ccc(Cl)s2)=N1)c1ccc(Cl)s1	2.82µM*	-9.5%	-1.4%	2.1%	1.9%	17.1%
CC(C)NOC(=O)c1ccc(Cl)cc1	-2.2%	29.9µM*	0.0%	-6.9%	-12.0%	-2.9%
Nc1nc(=S)c2ncn([C@@H]3O[C@H](CO)[C@@H](O)[C@H]3O)c2[nH]1	-22.6%	21.2µM*	2.3%	-9.7%	-22.4%	/
Cn1cnc([N+](=O)[O-])c1Sc1nnc(-c2cccnc2)n1C	0.631µM*	-17.6%	0.1%	6.2%[57.1 µM]	-15.7%	8.4%
CCN(CC)S(=O)(=O)c1ccc2oc(SCC(=O)Nc3cc(C)on3)nc2c1	-1.1%	5.97µM*	0.6%	4.8%	?	/
CCN(CC)c1ccc(NC(=S)Nc2ccc(F)cc2)cc1	15.9%[57.1 µM]	?	7.6%	-6.8%	?	44.7µM*
Cn1nnnc1Sc1ncnc2scc(-c3ccccc3)c12	6.7%[11.4 µM]	-6.6%	0.8%	8.9%[11.4 µM]	?	6.7%
O=S(=O)(c1cccc(F)c1)N1CCN(c2nc(-c3cccs3)nc3ccccc23)CC1	11.5%	/	/	10.2%	-14.7%	/
CCCC(=O)Nc1ccc(NC(=S)NC(=O)c2cccs2)cc1	?	?	3.0%	11.0%	-10.6%	-14.6%
O=C(CSc1nnc(-c2ccco2)c(-c2ccco2)n1)Nc1ccccc1	5.01µM*	18.9µM*	7.2%	-13.4%	?	8.91µM*
Cc1cccc[n+]1CC(=O)c1ccc2c(c1)OCCO2	4.6%	26.7µM*	-4.8%	1.3%	-22.5%	2.2%
COc1cc(/C=C2\C(=O)N(c3ccccc3)N=C2C)ccc1Oc1ccc([N+](=O)[O-])cc1[N+](=O)[O-]	?	3.77µM*	10.2%	-2.6%	?	-7.0%
SMILES	rTrxR1 inhibitor	PLK1 PBD inh	IDH1 R132H inh	TrxR1 substrate	VDR inh	Sfp inh
CCc1cc2c(cc3c(=O)n(CC(=O)N4CCN(C)CC4)ncn32)s1	?	21.2µM*	-7.5%	-9.3%	?	21.0%
Cc1ncc([N+](=O)[O-])n1CCOC(=O)NC(NCc1cccnc1)C(Cl)(Cl)Cl (configuration not stated)	1.6%	26.7µM*	16.6%	-4.6%	?	17.0%
O=C(CCS(=O)(=O)c1cccc2nonc12)Nc1c(F)cccc1F	31.6µM*	/	0.0%	9.7%[2.29 µM]	-29.0%	/
O=C(O)c1ccc(S(=O)(=O)N(Cl)Cl)cc1	/	/	/	/	?	-24.6%
CCOC(=O)C1=C(CBr)NC(=O)NC1C (configuration not stated)	17.4%[57.1 µM]	-27.5%	-0.2%	-11.6%	1.7%	18.7%
Cc1nn2c(=O)cc(COC(=O)c3ccc(NC(=O)COc4ccc(Cl)cc4)cc3)nc2s1	8.3%[57.1 µM]	/	-13.6%	1.0%[57.1 µM]	6.8%	/
CCCCC/C=C\C/C=C\C/C=C\C/C=C\CCCCCC(=O)O	/	/	/	/	-0.6%	11.3%
S=C(NCc1cccc(Cl)c1)NCc1ccco1	-6.6%	?	6.5%	2.4%	?	0.4%
COc1ccc(NC(=O)N(C)C[C@@H]2OCc3cnnn3CCCC(=O)N([C@H](C)CO)C[C@@H]2C)cc1	/	-19.5%	8.2%	/	/	/
COc1ccc(C=NNC(=O)CCCCC(=O)NN=Cc2ccc(OC)cc2)cc1	1.7%	-0.8%	2.4%	-1.4%	2.2%	/
CCNc1nc(C#N)nc(N2CCCCC2)n1	4.2%	/	/	-5.6%	?	/
CC(NCC(O)COCCC12CC3CC(CC(C3)C1)C2)c1ccccc1 (configuration not stated)	-9.5%	29.9µM*	7.0%	-14.3%	-6.7%	-27.1%
CCCCNC(=O)c1nc(-c2cccs2)oc1-c1ccc(Cl)cc1	/	1.2%	/	/	/	/
Cc1cccc(N2CCN(C(=O)c3cccc(-n4c(C)nc5cccnc54)c3)CC2C)c1 (configuration not stated)	-19.8%	/	-12.4%	-14.2%	0.4%	/
COc1ccccc1CNS(=O)(=O)c1ccc2c(c1)NC(=O)C(C)C(=O)N2 (configuration not stated)	0.4%	/	35.4%	-6.1%	-8.9%	/
CCc1ccc([C@H]2C(C(=O)O)=C[C@@H](CC3CCCC3)N2S(=O)(=O)c2ccc(C)cc2)cc1	0.2%	21.2µM*	-0.6%[38.3 µM]	-4.6%	-11.0%	/
CC(=O)N1CCc2cc(NC(=O)C3(C)CCN3Cc3ccccc3OC(F)F)ccc21 (configuration not stated)	/	-5.1%	/	/	/	/
CC(=O)c1cccc(N2Cc3ccccc3C2=NC(=O)CCl)c1	?	13.4µM*	-12.0%	5.0%	-29.8%	?
CCN1C(C(=O)c2ccccc2)=C(OC(=O)COc2ccccc2)c2ccccc2S1(=O)=O	28.2µM*	/	-21.1%	-6.7%	-6.0%	/
CCOC(=O)c1c(NC(=O)C2=C(C)NC(=S)NC2c2ccccc2C(F)(F)F)sc(C)c1C (configuration not stated)	0.1%	2.8%	3.3%	11.2%	-20.2%	15.8µM*
